# From the supplement of paper PMC9262897, “Low-cost anti-mycobacterial drug discovery using engineered E. coli” (Nature Communications, 2022)
# Where a name gives a salt, the structure may show the parent alone. ± gives the standard deviation of the averaged measurements.
# Test system: E. coli TESEC Mtb DapB
# Assay: growth (OD600 after 10 h); higher = more growth (less inhibition)
# Conditions: arabinose induction (level): High; compound 0.1 mM; raw OD600 reference: median of DMSO wells […], cell-free background 0.041
# Procedure: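 TESEC E. coli strains in which the native enzyme is deleted and replaced by arabinose-inducible Mtb Asd, DapB, CysH or TrpD, each grown in its selective medium. Strains were screened against the Prestwick library at 0.1 mM and 1% DMSO in 384-well format at low and high arabinose induction. Growth is read as OD600 after 10 h in triplicate.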
row,SMILES,growth
1,O=c1[nH]c(=O)n([C@H]2C[C@H](O)[C@@H](CO)O2)cc1I [Idoxuridine],0.185 ± 0.0093
2,CCN1CCN(C(=O)N[C@@H](C(=O)N[C@@H]2C(=O)N3C(C(=O)O)=C(CSc4nnnn4C)CS[C@H]23)c2ccc(O)cc2)C(=O)C1=O [Cefoperazone dihydrate],0.201 ± 0.0085
3,NNC(=O)c1ccncc1 [Isoniazid],0.194 ± 0.0035
4,CN(C)C(=O)C(CCN1CCC(O)(c2ccc(Cl)cc2)CC1)(c1ccccc1)c1ccccc1 [Loperamide hydrochloride],0.0489 ± 0.00058
5,CC(=O)N[C@@H](CC(=O)N[C@@H](CCC(=O)O)C(=O)O)C(=O)O [Spaglumic acid],0.211 ± 0.021
6,Nc1nc(Cl)nc2c1ncn2[C@H]1C[C@H](O)[C@@H](CO)O1 [Cladribine],0.244 ± 0.046
7,CCCCCN(C)CCC(O)(P(=O)(O)O)P(=O)(O)O [Ibandronate sodium],0.206 ± 0.0027
8,CN(C)/N=N/c1[nH]cnc1C(N)=O [Dacarbazine],0.181 ± 0.012
9,C[N+]1(CCCCC[N+]2(C)CCCC2)CCCC1 [Pentolinium bitartrate],0.1752 ± 0.00061
10,N#Cc1ccc(C(c2ccc(C#N)cc2)n2cncn2)cc1 [Letrozole],0.213 ± 0.018
11,COc1cc2nc(N3CCN(C(=O)c4ccco4)CC3)nc(N)c2cc1OC [Prazosin hydrochloride],0.247 ± 0.023
12,COc1cc2nc(N3CCN(C(=O)C4COc5ccccc5O4)CC3)nc(N)c2cc1OC (stereo not given) [Doxazosin mesylate],0.194 ± 0.015
13,CCN1CC(CCN2CCOCC2)C(c2ccccc2)(c2ccccc2)C1=O (stereo not given) [Doxapram hydrochloride],0.205 ± 0.018
14,CC1=C(/C=C/C(C)=C/C=C/C(C)=C/C(=O)O)C(C)(C)CCC1 [Retinoic acid],0.186 ± 0.0028
15,CCCCOc1cc(C(=O)OCCN(CC)CC)ccc1N [Benoxinate hydrochloride],0.183 ± 0.016
16,Cc1c(N)c(=O)n(-c2ccccc2)n1C [Ampyrone],0.175 ± 0.0078
17,CCC1(c2ccccc2)C(=O)NCNC1=O [Primidone],0.208 ± 0.014
18,CCn1cc(C(=O)O)c(=O)c2cnc(N3CCNCC3)nc21 [Pipemidic acid],0.188 ± 0.0053
19,CN(C)CCOC1=Cc2ccccc2Sc2ccc(Cl)cc21 [Zotepine],0.171 ± 0.019
20,CC(=O)N(O)CCCCCNC(=O)CCC(=O)N(O)CCCCCNC(=O)CCC(=O)N(O)CCCCCN [Deferoxamine mesylate],0.137 ± 0.021

# Same assay, conditions: arabinose induction (level): Low; compound 0.1 mM; raw OD600 reference: median of DMSO wells 0.227, cell-free background 0.041
row,SMILES,growth
1,O=c1[nH]c(=O)n([C@H]2C[C@H](O)[C@@H](CO)O2)cc1I [Idoxuridine],0.202 ± 0.03
2,CCN1CCN(C(=O)N[C@@H](C(=O)N[C@@H]2C(=O)N3C(C(=O)O)=C(CSc4nnnn4C)CS[C@H]23)c2ccc(O)cc2)C(=O)C1=O [Cefoperazone dihydrate],0.239 ± 0.042
3,NNC(=O)c1ccncc1 [Isoniazid],0.242 ± 0.052
4,CN(C)C(=O)C(CCN1CCC(O)(c2ccc(Cl)cc2)CC1)(c1ccccc1)c1ccccc1 [Loperamide hydrochloride],0.0571 ± 0.017
5,CC(=O)N[C@@H](CC(=O)N[C@@H](CCC(=O)O)C(=O)O)C(=O)O [Spaglumic acid],0.216 ± 0.027
6,Nc1nc(Cl)nc2c1ncn2[C@H]1C[C@H](O)[C@@H](CO)O1 [Cladribine],0.209 ± 0.018
7,CCCCCN(C)CCC(O)(P(=O)(O)O)P(=O)(O)O [Ibandronate sodium],0.232 ± 0.035
8,CN(C)/N=N/c1[nH]cnc1C(N)=O [Dacarbazine],0.213 ± 0.033
9,C[N+]1(CCCCC[N+]2(C)CCCC2)CCCC1 [Pentolinium bitartrate],0.185 ± 0.0091
10,N#Cc1ccc(C(c2ccc(C#N)cc2)n2cncn2)cc1 [Letrozole],0.24 ± 0.032
11,COc1cc2nc(N3CCN(C(=O)c4ccco4)CC3)nc(N)c2cc1OC [Prazosin hydrochloride],0.285 ± 0.029
12,COc1cc2nc(N3CCN(C(=O)C4COc5ccccc5O4)CC3)nc(N)c2cc1OC (stereo not given) [Doxazosin mesylate],0.208 ± 0.038
13,CCN1CC(CCN2CCOCC2)C(c2ccccc2)(c2ccccc2)C1=O (stereo not given) [Doxapram hydrochloride],0.243 ± 0.017
14,CC1=C(/C=C/C(C)=C/C=C/C(C)=C/C(=O)O)C(C)(C)CCC1 [Retinoic acid],0.2256 ± 0.00047
15,CCCCOc1cc(C(=O)OCCN(CC)CC)ccc1N [Benoxinate hydrochloride],0.21 ± 0.036
16,Cc1c(N)c(=O)n(-c2ccccc2)n1C [Ampyrone],0.209 ± 0.011
17,CCC1(c2ccccc2)C(=O)NCNC1=O [Primidone],0.249 ± 0.013
18,CCn1cc(C(=O)O)c(=O)c2cnc(N3CCNCC3)nc21 [Pipemidic acid],0.168 ± 0.0065
19,CN(C)CCOC1=Cc2ccccc2Sc2ccc(Cl)cc21 [Zotepine],0.1696 ± 0.0015
20,CC(=O)N(O)CCCCCNC(=O)CCC(=O)N(O)CCCCCNC(=O)CCC(=O)N(O)CCCCCN [Deferoxamine mesylate],0.13 ± 0.0032
